Reference: publication PMC7862700, “An all-to-all approach to the identification of sequence-specific readers for epigenetic DNA modifications on cytosine”

Assays:
Experiment in all cases: DAPPL (digital affinity profiling via proximity ligation, sequencing); 10 mM Tris-HCl pH 7.5, 50 mM NaCl, 1 mM DTT, 4% glycerol, room temperature, 30 min; GST-TFs on glutathione beads, 16-mer random dsDNA library, 0.1% formaldehyde crosslink after washing; high values mean tight binding
FLI1 = biological target: T1, FLI1 (Homo sapiens, UniProt Q01543 1-452); conditions: protein: recombinant; tags: N-terminal GST; dsDNA, one strand shown
T1 sequence: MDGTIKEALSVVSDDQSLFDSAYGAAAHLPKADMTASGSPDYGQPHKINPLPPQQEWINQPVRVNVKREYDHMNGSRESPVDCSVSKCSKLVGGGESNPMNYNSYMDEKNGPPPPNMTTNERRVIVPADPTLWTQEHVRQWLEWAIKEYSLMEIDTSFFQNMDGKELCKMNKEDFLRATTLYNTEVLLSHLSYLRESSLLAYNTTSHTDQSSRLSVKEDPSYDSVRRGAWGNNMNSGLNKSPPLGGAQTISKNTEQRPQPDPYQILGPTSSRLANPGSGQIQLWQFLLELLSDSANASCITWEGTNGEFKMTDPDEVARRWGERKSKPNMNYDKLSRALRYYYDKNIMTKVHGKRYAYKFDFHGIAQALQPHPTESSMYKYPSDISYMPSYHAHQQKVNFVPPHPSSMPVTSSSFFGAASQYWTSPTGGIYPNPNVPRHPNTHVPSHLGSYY
Outline: (§1)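 After expression in yeast as GST fusions, human transcription factors were bound to glutathione beads, DNA-barcoded and mixed with a tag-only sample. The pools were incubated with 200 nmole of a 16-mer random double-stranded DNA library in Tris/NaCl/DTT/glycerol buffer (30 min, room temperature), washed and crosslinked with 0.1% formaldehyde. Proximity ligation with BsaI/T4 ligase ran for 1 h at 37 °C, before PCR amplification and sequencing on an Illumina NextSeq500. Binding signal is a hexamer's read frequency for a factor divided by its frequency for the tag-only sample.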

ELK1 = biological target: T2, ELK1 (Homo sapiens, UniProt P19419 1-428); conditions: protein: recombinant; tags: N-terminal GST; dsDNA, one strand shown
T2 sequence: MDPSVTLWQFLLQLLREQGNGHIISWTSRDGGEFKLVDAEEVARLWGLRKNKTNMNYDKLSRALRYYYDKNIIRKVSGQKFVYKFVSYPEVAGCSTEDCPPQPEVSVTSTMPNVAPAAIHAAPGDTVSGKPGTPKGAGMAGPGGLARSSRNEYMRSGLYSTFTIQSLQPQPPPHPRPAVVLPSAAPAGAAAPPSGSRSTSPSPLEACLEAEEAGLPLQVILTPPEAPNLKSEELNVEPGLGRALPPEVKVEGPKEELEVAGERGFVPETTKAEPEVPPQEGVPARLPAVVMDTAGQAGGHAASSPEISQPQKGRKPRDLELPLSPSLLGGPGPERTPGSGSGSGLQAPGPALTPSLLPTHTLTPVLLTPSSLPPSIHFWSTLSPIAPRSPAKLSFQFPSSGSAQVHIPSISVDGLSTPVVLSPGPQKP
Outline: as §1

GABPA = biological target: T3, GABPA (Homo sapiens, UniProt Q06546 1-454); conditions: protein: recombinant; tags: N-terminal GST; dsDNA, one strand shown
T3 sequence: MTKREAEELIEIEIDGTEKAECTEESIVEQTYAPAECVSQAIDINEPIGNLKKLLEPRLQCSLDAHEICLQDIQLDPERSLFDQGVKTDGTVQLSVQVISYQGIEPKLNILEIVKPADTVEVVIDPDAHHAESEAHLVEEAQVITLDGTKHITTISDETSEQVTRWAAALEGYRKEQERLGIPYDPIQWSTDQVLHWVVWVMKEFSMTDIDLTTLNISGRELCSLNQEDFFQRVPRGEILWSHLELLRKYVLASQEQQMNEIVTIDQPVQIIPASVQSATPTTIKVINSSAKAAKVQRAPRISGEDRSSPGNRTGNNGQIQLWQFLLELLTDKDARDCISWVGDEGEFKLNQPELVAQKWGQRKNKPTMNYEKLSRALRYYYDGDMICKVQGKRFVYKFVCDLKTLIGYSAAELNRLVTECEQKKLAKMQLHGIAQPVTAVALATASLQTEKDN
Outline: as §1

ERG = biological target: T4, ERG (Homo sapiens, UniProt P11308 1-479); conditions: protein: recombinant; tags: N-terminal GST; dsDNA, one strand shown
T4 sequence: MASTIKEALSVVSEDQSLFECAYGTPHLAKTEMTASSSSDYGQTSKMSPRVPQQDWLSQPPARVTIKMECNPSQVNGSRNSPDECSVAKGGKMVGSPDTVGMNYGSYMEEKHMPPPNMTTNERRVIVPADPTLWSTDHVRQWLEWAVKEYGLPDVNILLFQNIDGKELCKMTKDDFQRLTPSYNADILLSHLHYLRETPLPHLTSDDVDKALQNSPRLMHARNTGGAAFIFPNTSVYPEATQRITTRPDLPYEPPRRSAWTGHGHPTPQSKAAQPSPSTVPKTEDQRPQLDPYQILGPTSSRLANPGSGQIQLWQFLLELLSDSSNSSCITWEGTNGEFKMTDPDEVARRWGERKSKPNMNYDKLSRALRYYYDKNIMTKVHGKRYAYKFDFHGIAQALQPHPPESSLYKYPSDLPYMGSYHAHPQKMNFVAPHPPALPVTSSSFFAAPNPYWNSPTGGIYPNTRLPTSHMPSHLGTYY
Outline: as §1

ELF1 = ELF1 (Homo sapiens, UniProt P32519 1-619); conditions: protein: recombinant; tags: N-terminal GST; dsDNA, one strand shown
Outline: as §1

EHF = biological target: T5, EHF (Homo sapiens, UniProt Q9NZC4 1-300); conditions: protein: recombinant; tags: N-terminal GST; dsDNA, one strand shown
T5 sequence: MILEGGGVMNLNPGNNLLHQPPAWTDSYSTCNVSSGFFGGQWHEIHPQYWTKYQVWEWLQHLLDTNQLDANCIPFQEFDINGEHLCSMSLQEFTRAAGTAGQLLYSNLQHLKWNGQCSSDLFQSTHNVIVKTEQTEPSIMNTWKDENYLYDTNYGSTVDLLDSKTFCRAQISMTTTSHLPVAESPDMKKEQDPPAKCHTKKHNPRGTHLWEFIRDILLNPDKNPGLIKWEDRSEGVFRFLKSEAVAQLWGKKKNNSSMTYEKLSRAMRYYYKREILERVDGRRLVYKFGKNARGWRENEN
Outline: as §1

SPI1 = SPI1 (Homo sapiens, UniProt P17947 1-270); conditions: protein: recombinant; tags: N-terminal GST; dsDNA, one strand shown
Outline: as §1

SPIB = SPIB (Homo sapiens, UniProt Q01892 1-262); conditions: protein: recombinant; tags: N-terminal GST; dsDNA, one strand shown
Outline: as §1

ELK3 = biological target: T6, ELK3 (Homo sapiens, UniProt P41970 1-407); conditions: protein: recombinant; tags: N-terminal GST; dsDNA, one strand shown
T6 sequence: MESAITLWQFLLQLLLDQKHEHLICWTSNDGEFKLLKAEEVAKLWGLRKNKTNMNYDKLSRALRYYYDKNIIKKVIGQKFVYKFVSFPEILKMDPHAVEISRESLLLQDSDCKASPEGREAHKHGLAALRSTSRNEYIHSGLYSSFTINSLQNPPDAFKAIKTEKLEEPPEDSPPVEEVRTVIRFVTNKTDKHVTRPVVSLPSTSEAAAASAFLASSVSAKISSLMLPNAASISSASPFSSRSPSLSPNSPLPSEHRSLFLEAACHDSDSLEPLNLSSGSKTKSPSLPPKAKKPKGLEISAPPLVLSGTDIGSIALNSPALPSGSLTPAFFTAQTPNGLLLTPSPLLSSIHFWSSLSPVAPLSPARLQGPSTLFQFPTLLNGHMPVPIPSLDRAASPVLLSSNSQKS
Outline: as §1

FEV = biological target: T7, FEV (Homo sapiens, UniProt Q99581 1-238); conditions: protein: recombinant; tags: N-terminal GST; dsDNA, one strand shown
T7 sequence: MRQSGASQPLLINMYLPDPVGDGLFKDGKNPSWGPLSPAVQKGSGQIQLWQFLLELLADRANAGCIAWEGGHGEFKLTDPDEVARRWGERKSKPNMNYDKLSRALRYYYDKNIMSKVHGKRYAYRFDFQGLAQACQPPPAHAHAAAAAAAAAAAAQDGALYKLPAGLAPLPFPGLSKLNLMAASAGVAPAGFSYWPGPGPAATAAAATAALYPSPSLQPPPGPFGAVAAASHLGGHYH
Outline: as §1

ETV5 = ETV5 (Homo sapiens, UniProt P41161 1-510); conditions: protein: recombinant; tags: N-terminal GST; dsDNA, one strand shown
Outline: as §1

HSF1 = HSF1 (Homo sapiens, UniProt Q00613 1-529); conditions: protein: recombinant; tags: N-terminal GST; chain copies: 3; dsDNA, one strand shown
Outline: as §1

SPIC = biological target: T8, SPIC (Homo sapiens, UniProt Q8N5J4 1-248); conditions: protein: recombinant; tags: N-terminal GST; dsDNA, one strand shown
T8 sequence: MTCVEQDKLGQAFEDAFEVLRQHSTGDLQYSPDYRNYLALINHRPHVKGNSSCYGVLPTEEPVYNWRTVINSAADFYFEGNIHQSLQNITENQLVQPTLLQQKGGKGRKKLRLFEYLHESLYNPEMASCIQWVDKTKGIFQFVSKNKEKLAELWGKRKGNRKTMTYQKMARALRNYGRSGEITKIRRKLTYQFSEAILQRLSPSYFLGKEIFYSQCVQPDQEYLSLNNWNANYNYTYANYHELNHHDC
Outline: as §1

ELF4 = ELF4 (Homo sapiens, UniProt Q99607 1-663); conditions: protein: recombinant; tags: N-terminal GST; dsDNA, one strand shown
Outline: as §1

ELK4 = biological target: T9, ELK4 (Homo sapiens, UniProt P28324-2 1-405); conditions: protein: recombinant; tags: N-terminal GST; dsDNA, one strand shown
T9 sequence: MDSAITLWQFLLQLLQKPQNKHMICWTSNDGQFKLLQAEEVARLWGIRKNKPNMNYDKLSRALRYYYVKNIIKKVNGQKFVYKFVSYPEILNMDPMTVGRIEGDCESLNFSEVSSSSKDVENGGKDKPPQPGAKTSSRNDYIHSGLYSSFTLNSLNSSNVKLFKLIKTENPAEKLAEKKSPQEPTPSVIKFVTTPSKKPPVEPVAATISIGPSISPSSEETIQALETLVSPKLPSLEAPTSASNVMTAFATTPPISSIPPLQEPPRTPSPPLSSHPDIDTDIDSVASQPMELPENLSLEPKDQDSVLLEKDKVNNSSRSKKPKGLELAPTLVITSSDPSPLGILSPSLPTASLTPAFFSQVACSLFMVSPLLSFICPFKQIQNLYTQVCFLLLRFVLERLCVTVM
Outline: as §1

ETV2 = biological target: T10, ETV2 (Homo sapiens, UniProt O00321 1-342); conditions: protein: recombinant; tags: N-terminal GST; dsDNA, one strand shown
T10 sequence: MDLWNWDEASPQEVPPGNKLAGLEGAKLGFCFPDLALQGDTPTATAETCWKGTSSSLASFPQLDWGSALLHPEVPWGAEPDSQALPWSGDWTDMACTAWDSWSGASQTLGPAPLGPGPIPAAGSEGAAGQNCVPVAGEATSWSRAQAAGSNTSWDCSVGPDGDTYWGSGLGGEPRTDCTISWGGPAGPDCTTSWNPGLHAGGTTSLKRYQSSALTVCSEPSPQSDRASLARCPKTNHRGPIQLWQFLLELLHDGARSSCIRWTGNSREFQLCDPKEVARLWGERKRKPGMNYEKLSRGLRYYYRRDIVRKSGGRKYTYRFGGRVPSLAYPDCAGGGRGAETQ
Outline: as §1

ELF3 = biological target: T11, ELF3 (Homo sapiens, UniProt P78545 1-371); conditions: protein: recombinant; tags: N-terminal GST; dsDNA, one strand shown
T11 sequence: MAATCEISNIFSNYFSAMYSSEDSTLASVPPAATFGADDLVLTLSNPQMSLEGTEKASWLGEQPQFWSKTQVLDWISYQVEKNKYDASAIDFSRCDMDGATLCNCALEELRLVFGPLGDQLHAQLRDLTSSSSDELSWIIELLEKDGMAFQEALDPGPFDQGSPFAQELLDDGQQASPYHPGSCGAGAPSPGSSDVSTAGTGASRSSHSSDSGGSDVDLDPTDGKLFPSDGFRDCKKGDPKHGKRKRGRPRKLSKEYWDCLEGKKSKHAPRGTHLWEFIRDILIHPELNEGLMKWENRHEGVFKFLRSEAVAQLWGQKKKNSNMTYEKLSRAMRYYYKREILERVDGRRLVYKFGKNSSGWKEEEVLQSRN
Outline: as §1

CRX = CRX (Homo sapiens, UniProt O43186 1-299); conditions: protein: recombinant; tags: N-terminal GST; dsDNA, one strand shown
Outline: as §1

ETV1 = ETV1 (Homo sapiens, UniProt P50549 1-477); conditions: protein: recombinant; tags: N-terminal GST; dsDNA, one strand shown
Outline: as §1

Chain of SPIB (Q01892 whole entry): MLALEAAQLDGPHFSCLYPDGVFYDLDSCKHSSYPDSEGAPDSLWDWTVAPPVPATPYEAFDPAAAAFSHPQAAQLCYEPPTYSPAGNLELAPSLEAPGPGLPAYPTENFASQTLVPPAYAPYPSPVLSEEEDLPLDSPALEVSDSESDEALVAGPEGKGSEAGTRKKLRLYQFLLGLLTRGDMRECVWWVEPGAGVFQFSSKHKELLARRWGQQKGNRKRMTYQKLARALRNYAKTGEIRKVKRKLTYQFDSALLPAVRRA
Chain of CRX (O43186 whole entry): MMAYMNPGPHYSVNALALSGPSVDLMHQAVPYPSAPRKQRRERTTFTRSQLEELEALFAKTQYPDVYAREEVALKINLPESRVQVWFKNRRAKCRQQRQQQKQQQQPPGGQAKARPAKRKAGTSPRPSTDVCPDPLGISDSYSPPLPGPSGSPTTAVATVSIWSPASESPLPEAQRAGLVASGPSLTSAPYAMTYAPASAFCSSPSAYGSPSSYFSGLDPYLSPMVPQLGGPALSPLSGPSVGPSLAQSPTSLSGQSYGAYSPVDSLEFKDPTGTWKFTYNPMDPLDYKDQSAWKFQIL
Chain of ETV5 (P41161 whole entry): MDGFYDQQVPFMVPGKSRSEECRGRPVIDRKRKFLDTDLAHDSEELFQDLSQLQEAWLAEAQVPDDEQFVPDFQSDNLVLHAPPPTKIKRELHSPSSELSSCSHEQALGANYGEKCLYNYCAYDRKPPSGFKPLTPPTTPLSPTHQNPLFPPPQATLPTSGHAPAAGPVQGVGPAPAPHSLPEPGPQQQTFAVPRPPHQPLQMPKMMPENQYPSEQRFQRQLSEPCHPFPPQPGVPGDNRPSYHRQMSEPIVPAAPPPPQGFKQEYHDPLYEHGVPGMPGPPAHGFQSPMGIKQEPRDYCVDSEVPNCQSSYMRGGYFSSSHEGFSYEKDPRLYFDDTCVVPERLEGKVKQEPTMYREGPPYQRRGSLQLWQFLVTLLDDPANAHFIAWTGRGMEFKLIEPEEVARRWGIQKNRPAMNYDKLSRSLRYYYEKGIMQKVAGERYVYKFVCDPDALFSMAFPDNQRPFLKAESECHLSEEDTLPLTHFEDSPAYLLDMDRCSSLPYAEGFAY
Chain of ELF1 (P32519 whole entry): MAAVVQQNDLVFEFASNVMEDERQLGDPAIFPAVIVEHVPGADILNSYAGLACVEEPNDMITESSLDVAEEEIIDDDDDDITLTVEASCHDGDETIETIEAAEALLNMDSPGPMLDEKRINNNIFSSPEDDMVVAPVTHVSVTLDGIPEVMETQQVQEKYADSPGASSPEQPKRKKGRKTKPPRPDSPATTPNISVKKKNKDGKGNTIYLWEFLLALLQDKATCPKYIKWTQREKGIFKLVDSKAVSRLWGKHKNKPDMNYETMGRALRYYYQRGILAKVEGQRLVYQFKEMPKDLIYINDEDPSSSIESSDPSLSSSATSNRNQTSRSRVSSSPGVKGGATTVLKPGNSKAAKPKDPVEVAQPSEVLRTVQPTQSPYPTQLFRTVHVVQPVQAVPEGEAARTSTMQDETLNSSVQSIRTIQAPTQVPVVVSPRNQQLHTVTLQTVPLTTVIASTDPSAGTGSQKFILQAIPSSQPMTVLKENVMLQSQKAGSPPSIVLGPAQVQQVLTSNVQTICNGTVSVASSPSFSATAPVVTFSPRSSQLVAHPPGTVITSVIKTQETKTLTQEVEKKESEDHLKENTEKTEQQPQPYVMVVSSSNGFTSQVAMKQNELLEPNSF
Chain of HSF1 (Q00613 whole entry): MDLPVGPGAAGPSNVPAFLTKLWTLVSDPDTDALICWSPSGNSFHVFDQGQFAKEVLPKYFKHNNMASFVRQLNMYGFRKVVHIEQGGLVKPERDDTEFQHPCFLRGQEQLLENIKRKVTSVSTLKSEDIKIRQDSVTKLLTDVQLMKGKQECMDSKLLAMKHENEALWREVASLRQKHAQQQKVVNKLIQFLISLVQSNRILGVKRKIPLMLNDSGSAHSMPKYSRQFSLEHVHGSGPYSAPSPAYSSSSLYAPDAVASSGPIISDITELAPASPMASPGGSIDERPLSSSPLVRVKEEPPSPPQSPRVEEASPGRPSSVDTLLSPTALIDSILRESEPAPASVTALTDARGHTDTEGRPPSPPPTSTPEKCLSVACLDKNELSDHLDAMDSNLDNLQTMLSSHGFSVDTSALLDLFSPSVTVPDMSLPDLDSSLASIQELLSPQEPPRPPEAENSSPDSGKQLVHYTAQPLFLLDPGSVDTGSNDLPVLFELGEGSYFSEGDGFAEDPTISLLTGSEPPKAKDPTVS
Chain of ELF4 (Q99607 whole entry): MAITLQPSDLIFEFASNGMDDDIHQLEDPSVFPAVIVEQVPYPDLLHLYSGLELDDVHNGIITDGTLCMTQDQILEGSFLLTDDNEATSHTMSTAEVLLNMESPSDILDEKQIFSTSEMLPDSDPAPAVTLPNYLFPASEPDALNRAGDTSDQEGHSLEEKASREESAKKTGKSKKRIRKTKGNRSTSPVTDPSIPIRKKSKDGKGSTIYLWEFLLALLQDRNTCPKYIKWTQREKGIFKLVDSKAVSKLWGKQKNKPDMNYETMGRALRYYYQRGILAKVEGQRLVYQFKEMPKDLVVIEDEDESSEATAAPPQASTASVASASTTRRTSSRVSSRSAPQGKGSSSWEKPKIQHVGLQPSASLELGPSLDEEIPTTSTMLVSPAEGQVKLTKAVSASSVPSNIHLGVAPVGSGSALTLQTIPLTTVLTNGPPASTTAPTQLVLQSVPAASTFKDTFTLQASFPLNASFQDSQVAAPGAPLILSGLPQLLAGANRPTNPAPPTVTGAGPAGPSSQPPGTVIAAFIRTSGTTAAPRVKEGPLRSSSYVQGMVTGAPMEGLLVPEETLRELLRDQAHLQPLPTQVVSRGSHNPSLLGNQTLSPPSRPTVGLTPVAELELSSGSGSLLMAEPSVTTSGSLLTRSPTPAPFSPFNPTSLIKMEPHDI
Chain of ETV1 (P50549 whole entry): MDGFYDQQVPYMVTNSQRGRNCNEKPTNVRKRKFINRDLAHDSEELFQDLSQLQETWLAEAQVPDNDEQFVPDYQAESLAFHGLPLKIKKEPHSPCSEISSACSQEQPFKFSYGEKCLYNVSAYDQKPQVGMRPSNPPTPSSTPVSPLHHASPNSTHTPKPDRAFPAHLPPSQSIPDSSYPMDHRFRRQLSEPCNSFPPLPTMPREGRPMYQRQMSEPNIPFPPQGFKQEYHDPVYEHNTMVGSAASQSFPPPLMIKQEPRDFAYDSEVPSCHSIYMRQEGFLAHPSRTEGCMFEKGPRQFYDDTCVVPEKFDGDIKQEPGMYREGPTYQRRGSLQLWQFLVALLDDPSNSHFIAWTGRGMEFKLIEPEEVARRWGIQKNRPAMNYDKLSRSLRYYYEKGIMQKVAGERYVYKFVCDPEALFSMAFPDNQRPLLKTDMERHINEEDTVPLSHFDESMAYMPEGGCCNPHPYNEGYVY

Q: What does the source list for CTACAA?
A: binding signal (FLI1): 1.17 fold enrichment (6-mer frequency, TF over GST control); binding signal (ELK1): 1.13 fold enrichment (6-mer frequency, TF over GST control); binding signal (GABPA): 1.2 fold enrichment (6-mer frequency, TF over GST control); binding signal (ERG): 1.08 fold enrichment (6-mer frequency, TF over GST control); binding signal (ELF1): 1.13 fold enrichment (6-mer frequency, TF over GST control); binding signal (EHF): 1.14 fold enrichment (6-mer frequency, TF over GST control); binding signal (SPI1): 1.09 fold enrichment (6-mer frequency, TF over GST control); binding signal (SPIB): 1.15 fold enrichment (6-mer frequency, TF over GST control); binding signal (ELK3): 1.03 fold enrichment (6-mer frequency, TF over GST control); binding signal (FEV): 1.14 fold enrichment (6-mer frequency, TF over GST control); binding signal (ETV5): 1.21 fold enrichment (6-mer frequency, TF over GST control); binding signal (HSF1): 1.16 fold enrichment (6-mer frequency, TF over GST control); binding signal (SPIC): 1.2 fold enrichment (6-mer frequency, TF over GST control); binding signal (ELF4): 1.18 fold enrichment (6-mer frequency, TF over GST control); binding signal (ELK4): 1.21 fold enrichment (6-mer frequency, TF over GST control); binding signal (ETV2): 1.18 fold enrichment (6-mer frequency, TF over GST control); binding signal (ELF3): 1.03 fold enrichment (6-mer frequency, TF over GST control); binding signal (CRX): 1.04 fold enrichment (6-mer frequency, TF over GST control); binding signal (ETV1): 1.13 fold enrichment (6-mer frequency, TF over GST control)
